Assay results taken from PubChem BioAssay AID2216 (Broad Institute, 2009).
About 3,300 (1.1%) of roughly 300,000 compounds were called active. Roughly 6% stayed inconclusive and do not appear here. The sample holds actives, similar compounds and a random draw of the others, so the mix is not that of the screen.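 How the source made its calls: active means more than half of the replicate wells show a fall in the fluorescence ratio signal beyond about 16% (limit read from the data, passing the limit was not always enough); inconclusive means exactly half of the replicate wells pass the set limit; inactive means fewer than half of replicates pass the limit.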

Tested on: Ran GTPase (GTP-bound) - importin-beta complex
Experiment: inhibitors of RanGTP-importin-beta interaction, primary screen, biochemical, FRET, CFP-Ran, YFP-importin-beta, homogeneous (AID 2216);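 further: 0% = DMSO wells and 100% = Ran loaded with GDP instead of GTP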
Conditions: cell-free CFP-Ran/YFP-importin-beta FRET ratio; hits give high values; concentration not given here

inhibition, inactive:
Cn1cccc1-c1nc2ccccc2n1C 3.82%
O=C(CSc1nc(=O)n2ccccc2n1)Nc1ccc2c(c1)OCCO2 0.244%
Cc1cc(C)c(-c2c(O)c3ccccc3n(C)c2=O)c(C)c1 -1.11%
CC(=O)N/C(=C\c1ccccc1)C(=O)OC(C)C(=O)N(C)c1ccccc1 (configuration not stated) 1.82%
COc1ccc(NC(=O)CN(C)C(=O)c2cc(-c3ccc(C)o3)nc3ccccc23)cc1 3.47%
CCCCc1nc2cc(C(=O)N3CCCCC3CCO)ccc2o1 (configuration not stated) 2.55%
O=C(c1ccc(F)cc1)N1CCC(C(=O)N2CCN(S(=O)(=O)c3ccccc3Br)CC2)CC1 4.17%
Cc1ccc(N2C(=O)C3CC3C2=O)cc1 (configuration not stated) 1.85%
O=C(NC1CCCCC1)c1ccc(-c2ccc(Cl)cc2)o1 8.43%
Cc1cccc(Nc2nc(NCCO)nc(N3CCCC3)n2)c1 -0.666%
CCCCCCCCCCCCN1[C@@H](CC(C)=O)c2cc(F)cc(F)c2S1(=O)=O -0.304%
CCOc1ccc(C2C(C#N)=C(N)N(N(C)C)C3=C2C(=O)CCC3)cc1 (configuration not stated) -2.69%
COc1cc(/C=C(\C#N)c2nc3ccccc3[nH]2)ccc1O -13.2%
O=C(Nc1cccc2ncccc12)C(Cl)(Cl)Cl -1.34%
CCOC(=O)/C(C#N)=C/c1ccc(OCC(=O)Nc2ccccc2)c(OC)c1 1.23%
N#C/C(=C/c1ccc(-c2ccccc2[N+](=O)[O-])o1)C(=O)NCCN1CCCCC1 0.797%
O=C(NNC(=O)c1cc(-c2ccccc2Cl)nc2ccccc12)c1csc(N2CCOCC2)n1 1.15%
N#CC1=C(N)OC2=C(C(=O)CCC2)C1C1CC=CCC1 (configuration not stated) -2.87%
N#Cc1c(C(F)(F)F)cc(-c2ccc(Cl)cc2)nc1SCC(=O)O -1.29%
Cc1cccn2c(=O)nc(SCC(=O)NCc3ccccc3Cl)nc12 -2.28%
Cc1cc(C)cc(NS(=O)(=O)c2ccc(Oc3ncc(C(F)(F)F)cc3Cl)cc2)c1 1.58%
COc1cc(C(=O)N(C)Cc2cccc(OC)c2OC)ccc1OCC(=O)Nc1cccc(C(F)(F)F)c1 -1%
CCN(CCCNC(=O)CCn1c(=O)[nH]c2ccsc2c1=O)c1ccccc1 8.57%
CCc1cccc(C)c1NC(=O)COC(=O)CNC(=O)c1cccs1 0.115%
CCCOc1ccc(Cl)cc1Nc1nc(NCCO)nc(N2CCCC2)n1 -4.43%
COc1ccc(C(=O)OCC(=O)c2ccc(Cl)s2)c(OC)c1OC 0.711%
O=C(NCCS(=O)(=O)NCc1ccc(Cl)cc1)c1ccccc1 5.39%
CSc1nc(C)cc(SC(C(C)=O)C(=O)Nc2ccccc2)n1 (configuration not stated) -3.65%
COC(=O)C1=CN(C)C=C(C(=O)OC)C1c1ccc(Cl)cc1Cl 2.63%
CCOC(=O)c1ccc(NC(=O)c2c(NCc3ccccc3)[nH]c(=O)[nH]c2=O)cc1 -5.92%
CCCCn1c(N)c(N(CC(C)C)C(=O)c2cccc(S(=O)(=O)N3CC(C)OC(C)C3)c2)c(=O)[nH]c1=O (configuration not stated) -2.71%
COc1cccc(C(=O)N/N=C(\C)c2cccc(NC(=O)c3ccc(F)cc3)c2)c1OC -1.6%
Cc1ccc(C(=O)NCCN2CCOCC2)cc1C -1.81%
Cc1ccc(OCCNC(=O)CNC(=O)c2ccc(C)c(C)c2)cc1 4.18%
O=C1N[C@@H](Cc2ccccc2)C(=O)N2[C@@H]3N(S(=O)(=O)c4ccc(F)cc4)c4ccccc4[C@]3(Br)C[C@@H]12 5.5%
CCN(CC(=O)Nc1c(F)cccc1F)C(=O)c1ccc(-c2ccccc2)cc1 -2.68%
CCOc1ccc(CCNC(=O)COC(=O)c2c(OC)cccc2OC)cc1OCC 1.08%
Cc1ccc(-c2nc3ccccc3[nH]c2=O)cc1 3.42%
O=C(NCCOc1cccnc1)c1ccc(OC2CCN(Cc3ccccn3)CC2)cc1 0.854%
Cc1ccc(C(=O)N2CCN(C(=O)N3CCOCC3)CC2)cc1 -2.03%
NC(=O)CSc1nnc(NC(=O)c2ccc3ccccc3c2)s1 5.81%
O=C(c1cn2ccccc2n1)N1CCc2c([nH]c3ccccc23)C1c1ccccn1 (configuration not stated) 3.68%
CCC1CCCCN1CCNS(=O)(=O)c1ccc2c(c1)CCN2C(C)=O (configuration not stated) -5.25%
CCOc1ccccc1N(CC(=O)Nc1ccccc1C(=O)OC)S(C)(=O)=O 2.19%
O=C(CCl)NNc1nc(-c2ccccc2)c2cc(Cl)ccc2n1 -0.54%
Cn1c(SCC(=O)c2ccc(F)cc2)nnc1-c1ccccn1 8.68%
CC(=O)C12CC(C)=C(C)CC1CC1C3CCC4=CC(=O)CCC4(C)C3CCC12C (configuration not stated) 1.03%
COc1ccccc1NS(=O)(=O)c1ccc(C(=O)N2CCN(c3ccccc3O)CC2)cc1 1.18%
CCN1CCN(C(=O)N(Cc2ccc(Cl)cc2)S(=O)(=O)c2ccc(C)cc2)CC1 9.84%
CCOC(=O)c1cc(C#N)c(N2CCCCC2)nc1-c1ccccc1 -3.84%

inhibition, active:
CCCN1CC=C2C(C#N)=C(N)C(C#N)(C#N)C(c3cc(OC)ccc3OC)C2C1 (configuration not stated) 36.6%
CN(C)c1ccc(/C=N/Nc2cc(N3CCOCC3)nc(N3CCOCC3)n2)cc1 25.8%
CC(Sc1nnc2c(n1)C1CCC2(C)C1(C)C)C(=O)Nc1ccccc1 (configuration not stated) 27%
CNC(=O)c1cc2c(ccc3ccccc32)oc1=N 35.7%
CCCN(CCC)C(=S)Nc1cc(C(=O)OC)ccc1C(=O)OC 41%
CCCc1cc(=O)oc2c(C)c(O)c(CN3CCCCC3)cc12 58.6%
O=C(Nc1ccc(Cl)cc1)N1CCc2[nH]c3ccccc3c2C1 29.2%
Cn1c(-c2ccc(C(=O)c3ccccc3)s2)nc2ccccc21 21.5%
Cc1cc(NCc2ccco2)n2c(nc3ccccc32)c1C#N 102%
CCN(CC)c1ccc2cc(C(=O)O)c(=O)oc2c1 153%
Cc1nc(Nc2ccccc2F)c2nnn(Cc3ccccc3Cl)c2n1 35.1%
Cc1cccn2c(=O)c3cc(C#N)c(=NC(=O)c4cccnc4)n(CC4CCCO4)c3nc12 (configuration not stated) 154%
